The values below come from the supplement of paper PMC6555819.

In the first experiment the test system is FXR:RXRa (NR concentration 270 nM, RXRa partner concentration 90 nM). Briefly: PBM binding z-score (relative to random genomic background probes); higher = stronger binding; sequences stand for … in GC…GCGATTGACAGCGTAGAATGAAGG
A digest of the protocol: (§1)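 Random background probes are the reference for binding z-scores. These scores derive from regression-normalized fluorescence on custom Agilent 4×180K protein-binding microarrays incubated 1 h with ligand-free nuclear receptor dimers. Binding was detected with antibodies against each partner (one per run).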
As for AGAATGAGGTTAAGTTCAGGGAAACAGAATACAT, the PBM binding z-score stood at 4.05.
In turn, CCTACTGGACCAAGGTCATTGATCAGTCAAAGCA returned a PBM binding z-score of 3.24.
With ATCTCTAGGTTAAGATAGTTCAGTGAATGCAAAT, the PBM binding z-score turned out to be 0.821.
Still for that read-out and setting: in the case of CAAACTAGTTCAAGAGGTCAAAGTCCGCTTCCCG it was 5.96; in that of CCTACTGGGCCATTCAGAGGTCAATGATCATATG, 2.47.
On the same count and under the same terms, in the case of AGAATGGGGTTACCAAAGATCAGGGAAACGCTTG it was 3.7; in that of ATCGAAAGGTCCAAGGTGAGTATACCCACCCGAA, 0.219.
The same measure, in the same setting: the result for ACTCGGATGACAAAGGTCAGAGCTACGCCAGTGA reads 3.55; that for AGTCAAAGTTCATCTAGGTAACATAAGATATGCT, 6.39.
CCTAGTTGGTCAAGGTCACACCCGCTATAGGTAC came in with a PBM binding z-score of 3.45.
The sequence TCTAGTTGGTCACGGAGGTCACAAACGACGGGTA had a PBM binding z-score of 2.95.
AGAATGAGGTTAAACGTAGATCAGGGAAGAAAGT came in with a PBM binding z-score of 4.05.
On the same count and under the same terms, in the case of ACTTACGGCTCAACGAGGTTATAGCACGCGTATA it was 0.333.
Turning to AATACAGGGTGACTAGGCCAGAGTAGGTACGAAT, the PBM binding z-score stood at 0.201.
The same measure, in the same setting: the result for GCTGCTAGTTCAACTGATGGTCAGCTAAAGCTCG reads -0.0566; that for TAGCCTAGGTCATTCAGGGGCCAGCATAGAAAGC, 4.87; that for TTGCCTAGGTCATTGGGCCAGTATAGTACGCATC, 4.6.
The same measure, in the same setting: the result for AGAATGAGATTACCAAAGATCAGGGAAACGCTTG reads -0.562; that for ATCGAAAGGTCGACCAGGTGAGTATACACCGTTT, 4.91.
Still for that read-out and setting: in the case of CCTTACGGGTTACTCCAGGTTATAGCATCGGAGT it was 2.01.
Consider TCTGCTAGGTCAACGTTGGTCAGCTAATCTGCTA, for which the PBM binding z-score is 3.38.
ATATGTAGGATAGCTGGGGTCATTCAGACTAGGC gave a PBM binding z-score of 3.09.
The same measure, in the same setting: in the case of CCTAGCAGGCCAATCTAGGTCACTCAAGGCTTGA it was 1.46.
Same read-out and setting: in the case of CAAACTAGGTCACAGTGGTCAAAGTCCGTGCGTA it was 4.01; in that of CAAACTAGGTCACTAAAGGTCAAAGTCGAATGAC, 7.13; in that of GCTTACGGGTCCAAGGTTATAGCATGAATAGAAT, 0.369.
Still for that read-out and setting: the result for ATATGTAGGTTATCGGGTCATACAGTTTGCGCAT reads 3.18.
Consider TACCCTAGGTCATTCAGGGGCCAGTATAGAAAGC, for which the PBM binding z-score stood at 4.73.
On the same count and under the same terms, in the case of TCTTGTAGATCAACAGGAGGTTAATAAAGATCGA it was 0.0439; in that of TCTAGTTGGTCTAAGGTCACACACTCGAAATGCG, 4.14.
On the same count and under the same terms, in the case of TAGCCTAGGTCATGGGCCAGTGTACCACGCGAAC it was 4.82; in that of CCTACGGGGCCACGAAAGGTCATTGATTCAGTGA, 4.71.
Regarding TCTTGTAGATCGATAGAGGTTAAGAAAGTGCGCT, the PBM binding z-score was determined as 0.392.
Still for that read-out and setting: the result for AGAATGAGGTTACCAAAGGTCAGGGAAACGCTTG reads 6.02; that for CCGAGTTGGTCAAGGTCACACACGCTATAGGTAC, 4.37; that for ACTTACGGGTCTACGAGGTTATAGCACGCGTATA, 0.283.
Consider AGTCAAAGTTCAGGACGACGTAACGTAAAGCACG, for which the PBM binding z-score was 3.58.
The same measure, in the same setting: in the case of CGTCCAAGGTCAGCGGGTCAGTGAAAGCGACGTG it was 5.98.
Same read-out and setting: the result for ATATGTAGGTTAGCTGGGGTCCTTCAGACTAGGC reads 0.425; that for GATATAGGGTCAGCTAGAGGCCAGAGTATGGAAA, 5.03.

The subject of a further experiment is LXRa homodimer (NR concentration 270 nM). The experiment is described as above. A digest of the protocol: as §1
Regarding AGAATGAGGTTAAGTTCAGGGAAACAGAATACAT, the PBM binding z-score is 0.441.
The same measure, in the same setting: in the case of CCTACTGGACCAAGGTCATTGATCAGTCAAAGCA it was 1.96; in that of ATCTCTAGGTTAAGATAGTTCAGTGAATGCAAAT, 2.52; in that of CAAACTAGTTCAAGAGGTCAAAGTCCGCTTCCCG, 8.11.
On to CCTACTGGGCCATTCAGAGGTCAATGATCATATG, for which the PBM binding z-score is 4.81.
Still for that read-out and setting: the result for AGAATGGGGTTACCAAAGATCAGGGAAACGCTTG reads -0.351; that for ATCGAAAGGTCCAAGGTGAGTATACCCACCCGAA, -0.213.
Same read-out and setting: in the case of ACTCGGATGACAAAGGTCAGAGCTACGCCAGTGA it was 1.58; in that of AGTCAAAGTTCATCTAGGTAACATAAGATATGCT, 5.61.
On to CCTAGTTGGTCAAGGTCACACCCGCTATAGGTAC, for which the PBM binding z-score was determined as 2.19.
The sequence TCTAGTTGGTCACGGAGGTCACAAACGACGGGTA showed a PBM binding z-score of 2.21.
Consider AGAATGAGGTTAAACGTAGATCAGGGAAGAAAGT, for which the PBM binding z-score is -0.194.
Still for that read-out and setting: the result for ACTTACGGCTCAACGAGGTTATAGCACGCGTATA reads 0.28.
On the same count and under the same terms, in the case of AATACAGGGTGACTAGGCCAGAGTAGGTACGAAT it was 0.00715.
On the same count and under the same terms, the result for GCTGCTAGTTCAACTGATGGTCAGCTAAAGCTCG reads -0.53; that for TAGCCTAGGTCATTCAGGGGCCAGCATAGAAAGC, 0.45; that for TTGCCTAGGTCATTGGGCCAGTATAGTACGCATC, 0.781.
AGAATGAGATTACCAAAGATCAGGGAAACGCTTG returned a PBM binding z-score of -0.342.
Same read-out and setting: the result for ATCGAAAGGTCGACCAGGTGAGTATACACCGTTT reads 0.21.
On the same count and under the same terms, the result for CCTTACGGGTTACTCCAGGTTATAGCATCGGAGT reads 5.38.
Regarding TCTGCTAGGTCAACGTTGGTCAGCTAATCTGCTA, the PBM binding z-score was -0.139.
ATATGTAGGATAGCTGGGGTCATTCAGACTAGGC: the PBM binding z-score came to 1.63.
Consider CCTAGCAGGCCAATCTAGGTCACTCAAGGCTTGA, for which the PBM binding z-score was 0.192.
CAAACTAGGTCACAGTGGTCAAAGTCCGTGCGTA yielded a PBM binding z-score of 0.593.
CAAACTAGGTCACTAAAGGTCAAAGTCGAATGAC displayed a PBM binding z-score of 10.4.
Same read-out and setting: in the case of GCTTACGGGTCCAAGGTTATAGCATGAATAGAAT it was -0.143; in that of ATATGTAGGTTATCGGGTCATACAGTTTGCGCAT, 1.45; in that of TACCCTAGGTCATTCAGGGGCCAGTATAGAAAGC, 8.12.
In the case of TCTTGTAGATCAACAGGAGGTTAATAAAGATCGA, the PBM binding z-score was -0.0218.
For TCTAGTTGGTCTAAGGTCACACACTCGAAATGCG, the PBM binding z-score was determined as 2.63.
Sequence TAGCCTAGGTCATGGGCCAGTGTACCACGCGAAC returned a PBM binding z-score of 0.0441.
CCTACGGGGCCACGAAAGGTCATTGATTCAGTGA: the PBM binding z-score was 4.26.
For the sequence TCTTGTAGATCGATAGAGGTTAAGAAAGTGCGCT, the PBM binding z-score is -0.317.
Same read-out and setting: in the case of AGAATGAGGTTACCAAAGGTCAGGGAAACGCTTG it was 8.17; in that of CCGAGTTGGTCAAGGTCACACACGCTATAGGTAC, 1.98; in that of ACTTACGGGTCTACGAGGTTATAGCACGCGTATA, 0.149.
In the case of AGTCAAAGTTCAGGACGACGTAACGTAAAGCACG, the PBM binding z-score came out at 0.954.
The same measure, in the same setting: in the case of CGTCCAAGGTCAGCGGGTCAGTGAAAGCGACGTG it was 0.175; in that of ATATGTAGGTTAGCTGGGGTCCTTCAGACTAGGC, -0.109; in that of GATATAGGGTCAGCTAGAGGCCAGAGTATGGAAA, 0.0568.
